Measurements: PubChem BioAssay (NCI)
This is part of a sample that, as a whole, favours compounds with a hit. Of some 83,000 tested, about 20% had one in any assay.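 Interpretation: 100, growth as untreated; towards 0, rising growth inhibition; 0, no net growth; 0 to -100, cell death. Compounds scoring below 10 were considered active.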 Calls of active or inactive are those of the source.

Legend:
Test in all cases: NCI-60 one-dose screen, 48 h (100 = growth as untreated, 0 = no growth, -100 = all killed)
Details in all cases: 10 µM unless noted
EKVX NSCLC = test system: EKVX NSCLC
SN12C renal = test system: SN12C renal
UO-31 renal = test system: UO-31 renal
TK-10 renal = test system: TK-10 renal
ACHN renal = test system: ACHN renal
CAKI-1 renal = test system: CAKI-1 renal
A498 renal = test system: A498 renal
MOLT-4 leukemia = test system: MOLT-4 leukemia
SR leukemia = test system: SR leukemia
CCRF-CEM leukemia = test system: CCRF-CEM leukemia

Measured: growth

CCCCCCCCSc1ncnc2c1ncn2CO
inactive: EKVX NSCLC 55.5% | SN12C renal 76.4% | UO-31 renal 86.6% | TK-10 renal 89.9% | ACHN renal 81% | CAKI-1 renal 72.6% | A498 renal 106% | MOLT-4 leukemia 85.8% | SR leukemia 115%

CC1=CSC2=NCCN12
inactive: EKVX NSCLC 103% | SN12C renal 99.5% | UO-31 renal 77.6% | TK-10 renal 97.7% | ACHN renal 110% | CAKI-1 renal 93.5% | A498 renal 118% | MOLT-4 leukemia 102% | SR leukemia 93.1%

O=[N+]([O-])c1ccc2c(c1)S(=O)c1cc([N+](=O)[O-])ccc1N2
inactive: EKVX NSCLC 112% | SN12C renal 101% | UO-31 renal 77.7% | TK-10 renal 110% | ACHN renal 96.7% | CAKI-1 renal 98.8% | CCRF-CEM leukemia 98.9% | MOLT-4 leukemia 93% | SR leukemia 121%

O=C1C[C@@H]2/C(=C(O)\C=C\c3ccccc3)C(=O)C=C[C@@H]2O1
active: SN12C renal -21.8% | UO-31 renal -85.9% | TK-10 renal 3.39% | ACHN renal -17.7% | CAKI-1 renal -54% | MOLT-4 leukemia 6.97%
inactive: EKVX NSCLC 25.6% | CCRF-CEM leukemia 12.5% | SR leukemia 10.2%

CCn1c2ccccc2c2ccc(C(C)=O)cc21
inactive: EKVX NSCLC 99.2% | SN12C renal 114% | UO-31 renal 106% | TK-10 renal 105% | ACHN renal 98.1% | CAKI-1 renal 94.1% | A498 renal 83.8% | MOLT-4 leukemia 96.8% | SR leukemia 97.8%

COc1ccc(C2=NN(C(C)=O)C(c3cc(OC)c(OC)c(OC)c3)C2)cc1 (centres undefined)
active: SR leukemia -9.78%
inactive: EKVX NSCLC 95.2% | SN12C renal 109% | UO-31 renal 80% | TK-10 renal 152% | ACHN renal 104% | CAKI-1 renal 100% | A498 renal 96.5% | MOLT-4 leukemia 118%

O=C(O)c1ccccc1C(=O)OC1CCCC2CCCC21 (centres undefined)
inactive: EKVX NSCLC 92.4% | SN12C renal 95.8% | UO-31 renal 104% | TK-10 renal 116% | ACHN renal 103% | CAKI-1 renal 93.1% | CCRF-CEM leukemia 97% | MOLT-4 leukemia 98.7% | SR leukemia 104%

CCc1ccc(CCN2C(=O)c3ccccc3C2=O)nc1
inactive: EKVX NSCLC 91% | SN12C renal 103% | UO-31 renal 137% | TK-10 renal 126% | ACHN renal 105% | A498 renal 120% | CCRF-CEM leukemia 108% | MOLT-4 leukemia 109% | SR leukemia 104%

CCOC(=O)C1=NN(c2ccc(Cl)cc2)C2C3N(c4ccc(Cl)cc4)N=C(C(=O)OCC)N3c3ccccc3N12 (centres undefined)
inactive: EKVX NSCLC 104% | SN12C renal 111% | UO-31 renal 92.6% | TK-10 renal 119% | ACHN renal 121% | A498 renal 131% | MOLT-4 leukemia 47.4% | SR leukemia 40.4%

Oc1[nH]c2ccccc2c1/C=c1/ccc2c(c1)N=C(c1cc(F)cc(F)c1)N=2
active: CCRF-CEM leukemia -3.33%
inactive: EKVX NSCLC 70.7% | SN12C renal 68.2% | UO-31 renal 60.2% | TK-10 renal 114% | CAKI-1 renal 52.1% | A498 renal 60.5% | MOLT-4 leukemia 21% | SR leukemia 19.9%

Cc1c(N(C)CS(=O)(=O)O)c(=O)n(-c2ccccc2)n1C
inactive: EKVX NSCLC 93.1% | SN12C renal 93.9% | UO-31 renal 79.9% | TK-10 renal 108% | CAKI-1 renal 98.8% | A498 renal 109% | CCRF-CEM leukemia 96.9%

CCCCOc1ccc(C(C)(C)c2ccc(OCCCC)cc2)cc1
inactive: EKVX NSCLC 143% | SN12C renal 100% | UO-31 renal 80.5% | TK-10 renal 107% | ACHN renal 109% | A498 renal 126% | MOLT-4 leukemia 99.7% | SR leukemia 92.6%

C[N+]1(CCc2ccccc2)CCC(CCC2CC[N+](C)(CCc3ccccc3)CC2)CC1 (centres undefined)
inactive: EKVX NSCLC 97.2% | SN12C renal 88.5% | UO-31 renal 72.7% | TK-10 renal 96.9% | ACHN renal 101% | CAKI-1 renal 96.6% | MOLT-4 leukemia 123% | SR leukemia 120%

CCOC(=O)c1c(C)c(C(=O)OCC)n(C)c1C
inactive: EKVX NSCLC 75% | SN12C renal 104% | UO-31 renal 81.2% | TK-10 renal 78.4% | ACHN renal 95.6% | A498 renal 83.9% | CCRF-CEM leukemia 84.9% | MOLT-4 leukemia 87.1% | SR leukemia 87.8%

C=Cc1nn2c(CCC(=O)c3nc4ccccc4[nH]3)nnc2s1
inactive: EKVX NSCLC 106% | SN12C renal 101% | UO-31 renal 76.2% | TK-10 renal 131% | CAKI-1 renal 96.7% | A498 renal 135% | CCRF-CEM leukemia 104% | MOLT-4 leukemia 102%
